# Measured values: ChEMBL document CHEMBL3988442, “University of Dundee, Small-Polar-MMV Screening Library” (2021)
# Out of some 48,000 compounds screened, about 13,000 (27%) showed an effect of 50% or more. This is one part of the list.
# Tested on: Wolbachia pipientis
# Test: Anti-Wolbachia Cell-Based Screen
# Format: functional
# Parameters: scale not given: in the data most compounds retested in dose-response had high values
# Details: 5 µM
row,Compound,Percent Effect [%]
1,Cc1ccc(NC(=O)Cc2c(C)nc3c(c2C)c(=O)[nH]n3C)cc1F,-4.371
2,CN1CC(c2n[nH]c(=O)n2-c2cccc(Cl)c2)CC1=O (configuration not stated),-17.26
3,O=C(O)CN1CCc2onc(C(c3ccccc3)c3ccccc3)c2C1,-16.17
4,Cc1ccc2nc(C(=O)N3CC(n4nc(C)cc4C)C3)cn2c1,-3.622
5,NCC1Cc2cc(Cl)cc(-c3cncc(C(=O)N4CCCCC4)n3)c2O1 (configuration not stated),0.4481
6,NC(=O)COc1ccc(CNC(=O)CN2CCc3ccccc32)cc1,-10.38
7,c1ccc(Cc2noc(CN3CCCC(Cn4cncn4)C3)n2)cc1 (configuration not stated),97.1
8,COc1ccc(CN2CCCC2)cc1Oc1ccc(NC(C)=O)cc1,-0.1715
9,CC(C)n1c(C(=O)N2CCCC2)nc2c1CCN(c1ncccn1)C2,-6.562
10,COc1cccc(NC(=O)CC2Cn3ncnc3NC2=O)c1 (configuration not stated),110.1
11,O=C(c1ccoc1)N1CC[C@H]2[C@H]1CCN2S(=O)(=O)C1CC1,-16.54
12,CC(C)Cc1cc(NC(=O)c2cccnc2)n(C)n1,95.88
13,CCC(C)NC(=O)c1cncc(Br)c1 (configuration not stated),12.99
14,CN(C)c1ncccc1CNC(=O)NCc1cccs1,101
15,CC(NC(=O)CCn1cccn1)c1cccs1 (configuration not stated),-33.21
16,CCc1nn(C)c(Cl)c1CN1C[C@H](NC(=O)CCO)[C@@H](C(C)C)C1,-7.141
17,Cc1ccc(N2CC3(CCN(Cc4nccn4C)C3)CC2=O)s1.O=C(O)C(F)(F)F (configuration not stated),20.39
18,CC(C)c1noc(CCC(=O)Nc2cc(F)ccc2F)n1,6.757
19,CN(C)CC1CN(C(=O)Cc2ccccc2)Cc2nccn2C1.O=C(O)C(F)(F)F (configuration not stated),102.6
20,Cc1oc(-c2ccco2)nc1CN1CCc2cnc(C(C)C)nc2C1,92.73
21,CN(CCc1ccccn1)C(=O)C1Cc2ccccc2CN1C (configuration not stated),6.694
22,Cc1nc(C#N)c(N2CCC(c3nc(-c4ccccc4)no3)CC2)o1,4.008
23,O=C(c1ccc[nH]1)N1CC2(CCN(c3nccs3)C2)C1,-14.28
24,O=C(Nc1ccccn1)c1nc(N2CCCC2)ncc1Cl,-4.003
25,Cc1cc(C)n(C2CCN(S(=O)(=O)N3CCOCC3)CC2)n1,108
26,COCCCNC(=O)N1CCCC(c2nncn2C)C1 (configuration not stated),-7.003
27,O=C(NCc1ccco1)N1CCCCC1c1nc(-c2ccncc2)no1 (configuration not stated),87.86
